Measured values taken from the supplement of paper PMC9694430.
Values joined by “and” are separate entries in the source; they are usually repeats but may differ in a detail not shown here. Equal entries are not always repeated.

Experiments:
Assay in all cases: thermal shift delta Tm vs DMSO control; higher = stronger stabilization (binding)
Conditions in all cases: 12.5 µM; protein concentration 2 µM
LOC_OS01G01410-cb001 = test system: LOC_OS01G01410-cb001
How it was run: (§1)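 Thermal shift values come from differential scanning fluorimetry on purified rice kinase domains made in E. coli, with melting temperatures obtained from Boltzmann fits. Samples of 19.5 μl held 2 μM kinase, 100 mM potassium phosphate pH 7.5, 150 mM NaCl, 10% glycerol, 5 × SYPRO Orange and compound in DMSO, and were heated from 25°C to 95°C at 0.05°C/s. Each shift is a triplicate mean relative to the DMSO-only protein sample.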

LOC_OS01G02750-cb003 = test system: LOC_OS01G02750-cb003
How it was run: as §1

LOC_OS01G10900-cb004 = test system: LOC_OS01G10900-cb004
How it was run: as §1

LOC_OS01G13800-cb001 = test system: LOC_OS01G13800-cb001
How it was run: as §1

LOC_OS01G14860-cb001 = test system: LOC_OS01G14860-cb001
How it was run: as §1

LOC_OS01G21960-cb002 = test system: LOC_OS01G21960-cb002
How it was run: as §1

LOC_OS01G39600-cb002 = test system: LOC_OS01G39600-cb002
How it was run: as §1

LOC_OS01G48390-cb002 = test system: LOC_OS01G48390-cb002
How it was run: as §1

LOC_OS01G51400-cb002 = test system: LOC_OS01G51400-cb002
How it was run: as §1

LOC_OS01G52050-cb004 = test system: T1, LOC_OS01G52050-cb004
T1 sequence (whole entry): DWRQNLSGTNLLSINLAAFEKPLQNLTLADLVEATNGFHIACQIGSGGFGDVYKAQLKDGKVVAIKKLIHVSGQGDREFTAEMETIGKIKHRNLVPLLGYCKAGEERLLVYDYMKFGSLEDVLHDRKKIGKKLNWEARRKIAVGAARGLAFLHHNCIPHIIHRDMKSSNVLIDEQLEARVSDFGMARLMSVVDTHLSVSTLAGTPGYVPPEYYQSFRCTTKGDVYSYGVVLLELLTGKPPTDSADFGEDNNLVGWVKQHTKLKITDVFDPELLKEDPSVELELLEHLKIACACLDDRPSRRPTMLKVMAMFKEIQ
How it was run: as §1

LOC_OS01G57100-cb003 = test system: LOC_OS01G57100-cb003
How it was run: as §1

LOC_OS01G60330-cb001 = test system: LOC_OS01G60330-cb001
How it was run: as §1

LOC_OS01G60700-cb002 = test system: LOC_OS01G60700-cb002
How it was run: as §1

LOC_OS01G63280-cb003 = test system: LOC_OS01G63280-cb003
How it was run: as §1

LOC_OS01G67340-cb003 = test system: LOC_OS01G67340-cb003
How it was run: as §1

LOC_OS01G70970-cb002 = test system: LOC_OS01G70970-cb002
How it was run: as §1

LOC_OS02G07810-cb001 = test system: LOC_OS02G07810-cb001
How it was run: as §1

LOC_OS02G08530-cb003 = test system: LOC_OS02G08530-cb003
How it was run: as §1

LOC_OS02G14120-cb001 = test system: LOC_OS02G14120-cb001
How it was run: as §1

LOC_OS02G17970-cb001 = test system: LOC_OS02G17970-cb001
How it was run: as §1
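Note: purified Escherichia coli-expressed rice kinase domain construct.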

| Compound | thermal shift delta Tm (LOC_OS01G01410-cb001) | thermal shift delta Tm (LOC_OS01G02750-cb003) | thermal shift delta Tm (LOC_OS01G10900-cb004) | thermal shift delta Tm (LOC_OS01G13800-cb001) | thermal shift delta Tm (LOC_OS01G14860-cb001) | thermal shift delta Tm (LOC_OS01G21960-cb002) | thermal shift delta Tm (LOC_OS01G39600-cb002) | thermal shift delta Tm (LOC_OS01G48390-cb002) | thermal shift delta Tm (LOC_OS01G51400-cb002) | thermal shift delta Tm (LOC_OS01G52050-cb004) | thermal shift delta Tm (LOC_OS01G57100-cb003) | thermal shift delta Tm (LOC_OS01G60330-cb001) | thermal shift delta Tm (LOC_OS01G60700-cb002) | thermal shift delta Tm (LOC_OS01G63280-cb003) | thermal shift delta Tm (LOC_OS01G67340-cb003) | thermal shift delta Tm (LOC_OS01G70970-cb002) | thermal shift delta Tm (LOC_OS02G07810-cb001) | thermal shift delta Tm (LOC_OS02G08530-cb003) | thermal shift delta Tm (LOC_OS02G14120-cb001) | thermal shift delta Tm (LOC_OS02G17970-cb001) |
| --- | --- | --- | --- | --- | --- | --- | --- | --- | --- | --- | --- | --- | --- | --- | --- | --- | --- | --- | --- | --- |
| CS(=O)(=O)CCNCc1ccc(-c2ccc3ncnc(Nc4ccc(OCc5cccc(F)c5)c(Cl)c4)c3c2)o1 | 1.42 °C | 0.57 °C | -0.68 °C | 0.49 °C | 0.2 °C | 0.5 °C | 0.33 °C | 0.41 °C | 0.31 °C | 0.63 °C | 0.92 °C | 1.06 °C | 1.49 °C | 0.35 °C | -0.49 °C | 0.26 °C | 1.15 °C | 0.58 °C | -0.53 °C | 0.69 °C |
| CN(c1ncccc1CNc1nc(Nc2ccc3c(c2)CC(=O)N3)ncc1C(F)(F)F)S(C)(=O)=O | 1.79 °C and 2.31 °C | 3.54 °C and 4.36 °C | 1.71 °C and 2.09 °C | -0.44 °C and -0.69 °C | 4.96 °C and 3.99 °C | 2.13 °C and 2.41 °C | 8.29 °C and 12.3 °C | 2.62 °C and 2.82 °C | 1.29 °C and 1.71 °C | 5.25 °C and 6.24 °C | 1.74 °C and 1.7 °C | 2.27 °C and 2.55 °C | 0.88 °C and 1.26 °C | 2.29 °C and 3.24 °C | 1.9 °C and 2.14 °C | 6.41 °C and 7.59 °C | 0.34 °C and 0.67 °C | 1.99 °C and 2.23 °C | 4.47 °C and 5.67 °C | 0.58 °C and 1.27 °C |
| CCN(CC)CCCC(C)Nc1nc(C)cc(Nc2ccc3nc(C)cc(N)c3c2)n1 (stereo not given) | 1.12 °C | 1.02 °C | -0.35 °C | -0.26 °C | 0.18 °C | 0.15 °C | 0.28 °C | 1.07 °C | 0.05 °C | 0.12 °C | 1.43 °C | 0.65 °C | 0.91 °C | 0.28 °C | 0.08 °C | 0.16 °C | -0.06 °C | 0.57 °C | 0.93 °C | 0.8 °C |
| N#C/C(=C\c1ccc(O)c(O)c1)C(=O)NCc1ccccc1 [AG-490 (Tyrphostin B42)] | 2.63 °C | 17.9 °C | 0.93 °C | 1.74 °C | 1.27 °C | 1.78 °C | -0.2 °C | 1.08 °C | 0.47 °C | 0.46 °C | 0.3 °C | 0.46 °C | 1.9 °C | 0.34 °C | 0.38 °C | 0.32 °C | 1.89 °C | 0.84 °C | -0.01 °C | 1.7 °C |
| CC[C@@H]1C(=O)N(C)c2cnc(Nc3ccc(C(=O)NC4CCN(C)CC4)cc3OC)nc2N1C1CCCC1 | 1.63 °C | -0.86 °C | -0.01 °C | -0.37 °C | -0.16 °C | 0.05 °C | 0.36 °C | -0.02 °C | -0.01 °C | 0.06 °C | 0.75 °C | 2.55 °C | 0.69 °C | -0.22 °C | -0.4 °C | 0.34 °C | 0.2 °C | 1.93 °C | 0.27 °C | 0.02 °C |
| CC(C)n1nc(-c2cc3cc(O)ccc3[nH]2)c2c(N)ncnc21 [Torkinib (PP242)] | 0.97 °C | 0.22 °C | 0.64 °C | 0.08 °C | 0.52 °C | 0.37 °C | -0.17 °C | 0.78 °C | 0.2 °C | 0.85 °C | 0.56 °C | 1.53 °C | 1.1 °C | 3.14 °C | 1.04 °C | 0.66 °C | 0.64 °C | 0.63 °C | 0.74 °C | 0.57 °C |
| COCCOc1cnc2ccn([C@H](C)c3nnc4c(F)cc(-c5cnn(C)c5)cn34)c(=O)c2c1 | 0.44 °C | 0.28 °C | 0.34 °C | -0.27 °C | 0.15 °C | 0.42 °C | -0.26 °C | 0.28 °C | 0.32 °C | 0.4 °C | 0.7 °C | -0.01 °C | 0.32 °C | 0.22 °C | 0.31 °C | 0.36 °C | 0.15 °C | 0.71 °C | 1.22 °C | 0.15 °C |
| CCN1/C(=C/C(C)=O)Sc2ccc(OC)cc21 | 0.21 °C | 0.62 °C | 0.24 °C | 0.6 °C | 1.92 °C | 1.17 °C | -0.62 °C | 0.54 °C | 0.02 °C | -0.01 °C | 1.85 °C | 1.16 °C | 0.54 °C | 0.05 °C | 0.66 °C | 0.38 °C | 0.47 °C | 0.41 °C | 0.43 °C | 0.27 °C |
| Cc1[nH]c(/C=C2\C(=O)Nc3ccc(S(=O)(=O)N(C)c4cccc(Cl)c4)cc32)c(C)c1C(=O)N1CCN(C)CC1 | 1.44 °C | 2.62 °C | 0.43 °C | 0.07 °C | 0.57 °C | 0.44 °C | -0.1 °C | 0.18 °C | 0.14 °C | 1.01 °C | 1.03 °C | 5.91 °C | 0.86 °C | -0.04 °C | -0.53 °C | 0.47 °C | -0.12 °C | 3.7 °C | 8.19 °C | -0.27 °C |
| CNC(=O)c1ccc(C)c(-n2c(C)cc(OCc3ccc(F)cc3F)c(Br)c2=O)c1 | -0.05 °C | 0.1 °C | 0.26 °C | 0.31 °C | -0.06 °C | 0.34 °C | -0.13 °C | 0.65 °C | 0.44 °C | 0.41 °C | 2.4 °C | 0.78 °C | 1.45 °C | 0.3 °C | -0.29 °C | 0.12 °C | 1.25 °C | 0.96 °C | 0.27 °C | 0.83 °C |
| C[C@@H](Oc1cc(-c2cnn(C3CCNCC3)c2)cnc1N)c1c(Cl)ccc(F)c1Cl | 2.96 °C | 1.71 °C | 1.58 °C | -0.59 °C | 0.41 °C | -0.27 °C | 0.93 °C | 5.62 °C | 0.05 °C | 4.57 °C | 2.74 °C | 1.69 °C | 0.88 °C | 0.44 °C | 1.69 °C | 1.7 °C | 0.08 °C | 0.54 °C | 10.6 °C | 0.54 °C |
| Nc1ccc(C(=O)Nc2cccc(-c3nc(N4CCOCC4)c4oc5ncccc5c4n3)c2)cn1 | 1.9 °C | 1.58 °C | 1.27 °C | 0.49 °C | 0.58 °C | 0.56 °C | 0.13 °C | 0.28 °C | 0.29 °C | 0.45 °C | 1.26 °C | 1.1 °C | 1.16 °C | -0.04 °C | -0.15 °C | 0.23 °C | 0.77 °C | 1.1 °C | 0.34 °C | 0.35 °C |
| C=CC(=O)Nc1ccc(CN2C(=O)N(c3cc(OC)cc(OC)c3)Cc3cnc(Nc4ccc(N5CCN(C)CC5)cc4)nc32)cc1 | 1.43 °C | 1.19 °C | 4.79 °C | 0.56 °C | 0.97 °C | 1.74 °C | -0.73 °C | 4.57 °C | 0.02 °C | 0.08 °C | 3.1 °C | 0.63 °C | 2.43 °C | 0.9 °C | 0.61 °C | 1.17 °C | 1.48 °C | 1.77 °C | 2.28 °C | 1.39 °C |
